About 280 (8.5%) of roughly 3,300 compounds were called active. The sample holds actives, similar compounds and a random draw of the others, so the mix is not that of the screen. A number with no mark means an inactive call.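 The calls were made as follows: active = mean growth inhibition over the two runs of 50% or more; inactive = mean growth inhibition under 50%.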
test: A549 NSCLC cell proliferation inhibitors – ATP luminescence, human non-small cell lung line, primary screen (AID 371); conditions: at 10 µM, stronger effect = higher value;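 also: compound exposure lasted 72 h before the ATP read; 0% = untreated cell signal and 100% = no luminescence left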

SMILES | growth inhibition
COc1ccc(C(=O)C(CN2CCCC2)c2ccccc2)cc1 (stereo not given) | 88.2% (active)
C[C@@H]1C[C@H](Nc2ccccc2)c2ccccc2N1C(=O)c1cccnc1 | 53.7% (active)
Cc1cccc(NC(=O)c2cc(N3CCOCC3)nc3ccccc23)c1 | 2.86%
Nc1ncnc2nc(SCc3ccccc3)[nH]c12 | 13.6%
CCOc1ccc(S(=O)(=O)N(C)CCO)cc1-c1nc2c(C(C)(C)C)nn(C)c2c(=O)[nH]1 | 22%
Cc1ccc(NC(=O)CSC2=C(C#N)C(c3ccco3)C3=C(CCCC3=O)N2)cc1 (stereo not given) | 31.5%
CCOc1nc(-c2ccncc2)nc2ccccc12 | 10.3%
COc1ccc([C@@H]2Sc3ccccc3N(CCN(C)C)C(=O)[C@@H]2OC(C)=O)cc1 | 15.1%
CCN1CCc2c(C#N)c(N3CCOCC3)nc(NCc3ccccc3)c2C1 | 23.9%
Cc1nc(N2CCOCC2)c(C#N)c2c1COC(C)(C)C2 | 12.7%
CCOC(=O)CSc1nnc(C)c(=O)[nH]1 | 2.53%
CCOc1ccc(Cc2nc(N)nc(N)n2)cc1 | 2.96%
Cc1nnc2n(Cc3ccccc3)c(=O)c3c4c(sc3n12)CN(Cc1ccccc1)CC4 | 40.6%
CCC1CCCCN1c1nc(-c2ccncc2)nc2ccccc12 (stereo not given) | 74.9% (active)
CCn1cc(C(=O)NCc2ccco2)c(=O)c2cc(F)c(N3CCN(C(=O)c4ccco4)CC3)cc21 | 59.3% (active)
COc1ccc2[nH]cc(C(=O)CN(C)CCc3ccc(OC)c(OC)c3)c2c1 | 15.3%
COc1cccc(-c2nc(N3CCC(C)CC3)c3ccccc3n2)c1O | 53.7% (active)
CCn1c(SCC(=O)Nc2ccccc2C(=O)OC)nnc1-c1ccc(N)cc1 | -4.2%
CCn1cc(C(=O)NCCCN(C)C)c(=O)c2cc(F)c(N3CCN(C)CC3)cc21 | 8.61%
CC(=O)Nc1ccc(Oc2ccc3nc(C)[nH]c3c2)cc1 | 10.6%
Cc1nnc2n(-c3ccccc3)c(=O)c3c4c(sc3n12)COC(C(C)C)C4 (stereo not given) | 13.4%
CCCCCSc1nc(O)cc(=O)[nH]1 | -0.41%
CC(=O)O[C@]1(C(C)=O)CC[C@H]2[C@@H]3C=C(C)C4=CC(=O)CC[C@]4(C)[C@H]3CC[C@@]21C | 34.5%
CN1CCN(c2ncnc3c2[nH]c2ccc(F)cc23)CC1 | 18.6%
C[C@]12CC[C@@H]3c4ccc(O)cc4CC[C@H]3[C@@H]1CCC2=O | 14.8%

SMILES | growth inhibition
CSc1nc(N)c(C#N)c(-c2ccccc2Cl)c1C#N | 60.5% (active)
COc1ccc(C2C=C(c3ccc(C)cc3)Nc3ncnn32)cc1 (stereo not given) | 30.1%
COCCNc1oc(-c2ccc(F)cc2)nc1C#N | 2.78%
CCN(CC)CCN1C(=O)C(O)=C(C(=O)c2cc3ccccc3o2)C1c1cccnc1 (stereo not given) | -1.01%
O=C(Oc1oc(-c2ccco2)nc1C=Nc1ccccc1)c1ccco1 | 35.2%
COc1ccc2nc(SCC(=O)O)nc(C)c2c1 | -2.56%
CC[C@H]1OC(=O)C[C@@H](O)[C@H](C)[C@@H](O[C@@H]2O[C@H](C)C[C@H](N(C)C)[C@H]2O)[C@@H](CC=O)C[C@@H](C)C(=O)C=C[C@]2(C)O[C@H]2[C@@H]1C | 24.4%
CC(C)CN1C(=O)NC(NC(=O)c2cccnc2)(C(F)(F)F)C1=O (stereo not given) | -0.36%
COc1ccccc1C(=O)Nc1cc(Cl)ccc1O | -0.89%
Cc1ccc(S(=O)(=O)c2cc3c(=O)n4ccccc4nc3n(C)c2=N)cc1 | -2.02%
CCOC(=O)c1cnn2c1[nH]c(=O)c1ccccc12 | 7.89%
N#CC(C#N)C(c1ccsc1)c1c(-c2ccccc2)[nH][nH]c1=O (stereo not given) | 7.27%
NS(=O)(=O)c1ccc(C(=O)O)cc1 | -6.06%
COc1ccc(-c2nnc3sc(-c4ccccc4OC)nn23)cc1 | 4.96%
COC(=O)CN(c1nc(C)cc(OC)n1)S(=O)(=O)c1ccccc1 | 12.9%
NC(=O)c1ccccc1OCCOCCOCCOc1ccccc1C(N)=O | 4.77%
Cn1c2ccccc2c2nn(-c3ccccc3)c(=O)cc21 | 12.4%
CC(=O)Oc1ccc(C(c2ccc(OC(C)=O)cc2)c2ccccn2)cc1 | 14.2%
COc1ccc(CCn2c(=N)c(C#N)cc3c(=O)n4ccccc4nc32)cc1 | 11.5%
CCCc1nc(NC2CCCCC2)c(C#N)c2c1COC(C)(C)C2 | 51.4% (active)
Cc1ccc2[nH]c3c(c2c1)CCCC3C(N)=O (stereo not given) | 0.63%
COc1cccc(-c2nc(NC(C)(C)C)c3ccccc3n2)c1O | 20.9%
COc1cc2c(C(=O)N3CCN(c4ccccc4)CC3)c(C)oc2cc1Br | 60.9% (active)
COC(=O)c1cc(Br)c(=O)n(-c2cc(C)on2)c1 | 5.44%
Cc1ccc(C(=O)NCC(C)(C)O)cc1 | 4.92%

SMILES | growth inhibition
COc1cccc(Cn2c(NCC(C)C)nc3c2c(=O)n(C)c(=O)n3C)c1 | 2.01%
CC(NCCC(c1ccccc1)c1ccccc1)c1ccccc1 (stereo not given) | 90.6% (active)
CCC(C)Nc1nc(OC)nc(N(C)C#N)n1 (stereo not given) | -4.98%
CCOC(=O)COc1nc(N(C)C)nc(N(C)C)n1 | -5.85%
CCCCOc1ccc(CSC(CC(=O)O)C(=O)O)cc1 (stereo not given) | -2.76%
CSc1nc(N)nc(SCC(=O)CC(=O)OC(C)C)c1C#N | 7.59%
N=c1ncn(CC(O)CN2CCOCC2)c2nc(N3CCOCC3)[nH]c12 (stereo not given) | -5.31%
CCc1oc2ccccc2c1C(=O)c1cc(Br)c(O)c(Br)c1 | 67.4% (active)
CCCCCCn1c(C(C)O)nc2ccccc21 (stereo not given) | 15.7%
CCCCc1ccc(NC(=O)CSC2=C(C#N)C(c3ccco3)C3=C(CCCC3=O)N2)cc1 (stereo not given) | 57.6% (active)
Cc1cccc(-n2ncc3c(NCCN4CCOCC4)ncnc32)c1 | 4.3%
O=C(C1=C(O)C(=O)N(CCCN2CCOCC2)C1c1ccccn1)c1cccs1 (stereo not given) | 1.45%
COc1ccc2c(c1OC)C(=O)OC2C1c2c(cc3c(c2OC)OCO3)CCN1C (stereo not given) | 23.2%
CCc1ccccc1NC(=O)CSC1=C(C#N)C(c2ccc(O)c(OC)c2)C2=C(CCCC2=O)N1 (stereo not given) | 35%
Cc1nc2ccccn2c(=O)c1CCN1CCC(C(=O)c2ccc(F)cc2)CC1 | 6.06%
N#CC1=C(SCC(=O)c2ccc(Br)cc2)NC2=C(C(=O)CCC2)C1c1ccco1 (stereo not given) | 77.8% (active)
COc1cccc(-c2nnc3sc(C4CCCCC4)nn23)c1 | 73.3% (active)
Cn1c(OCc2cccnc2)nc2c1c(=O)n(Cc1ccc(Cl)cc1)c(=O)n2C | 35.5%
COc1ccc(C2C(C#N)=C(N)SC(N)=C2C#N)cc1OC | 2.23%
CC(Sc1ccc2ccccc2n1)C(=O)O (stereo not given) | -2.6%
Cn1c(NCc2ccco2)nc2c1c(=O)n(Cc1ccc(Cl)c(Cl)c1)c(=O)n2C | 70% (active)
OCCNc1nc(-c2ccccc2)c2ccccc2n1 | -2.09%
Cc1nc2sccn2c(=O)c1CCN1CCC(=C(c2ccccc2)c2ccc(F)cc2)CC1 | 88.3% (active)
Cc1cccc(OCCN2CSC(=S)N(C)C2)c1 | 51.6% (active)
O=C(Cc1ccccc1)Nc1cccc(-c2nnc(-c3ccco3)o2)c1 | 24%

SMILES | growth inhibition
CC1(C)Cc2c(C#N)c(N3CCN(C(=O)c4ccccc4)CC3)nc(-c3ccco3)c2CS1 | 12.2%
O=C(CCCN1C(=O)c2ccccc2C1=O)N1CCC(c2ccccc2)C1 (stereo not given) | -0.61%
O=C1OC2CCC1(c1ccccc1)C2 (stereo not given) | -2.09%
Cc1cc(=O)oc(C)c1C(=O)NCC(C)C | -13.9%
COCCn1c(N)c(C(=O)NCC2CCCO2)c2nc3ccccc3nc21 (stereo not given) | 23.5%
Clc1ccc2nc(N3CCNCC3)nc(-c3ccccc3)c2c1 | 92.3% (active)
COc1cc2nc(N3CCN(C(=O)C4COc5ccccc5O4)CC3)nc(N)c2cc1OC (stereo not given) | 91% (active)
CN(C)[C@@H]1C(=O)C(C(N)=O)=C(O)[C@@]2(O)C(=O)C3=C(O)c4c(O)ccc(Cl)c4[C@@H](O)[C@H]3C[C@@H]12 | 45.2%
O=C(Nc1ccc2c(c1)OCO2)c1cncc(Br)c1 | 4.86%
CCCc1cc(-c2nc(N)ncc2-c2ccc3c(c2)OCCCO3)c(O)cc1OC | 78.2% (active)
Cc1cc2c(c(=O)o1)C(Cc1ccccc1)C(C#N)=C(N)O2 (stereo not given) | -0.57%
C=CCOn1c(=O)c(-c2cc3ccccc3o2)[n+]([O-])c2ccccc21 | 8.84%
Cc1nn(CC(=O)NCCN2CCOCC2)c(=O)c2ccccc12 | 1.62%
Cc1cc(C)n(S(=O)(=O)Cc2ccccc2)n1 | 6%
CC(C)OC(=O)c1c2nc3ccccc3nc2n2c1[nH]c(=O)c1ccccc12 | 60.3% (active)
COCc1n[nH]c(=S)n1-c1cccc2ccccc12 | 4.29%
COc1cccc(/C(O)=C2\C(=O)C(=O)N(c3ccccn3)C2c2ccccc2OC)c1 (stereo not given) | 6.79%
CCCC(C)n1[nH]c(=O)cc1N (stereo not given) | -3.66%
CCCc1nnc(NC(=O)Nc2ccccc2OC)s1 | 17.3%
N#Cc1c(NCCN)nc(NCc2ccccc2)c2c1CCN(Cc1ccccc1)C2 | 91.8% (active)
COC(=O)c1ccccc1OCc1cccc(C)n1 | 6.89%
CCOC(=O)c1[nH]c2ccc(Br)cc2c1NC(=O)CCN1CCC(C(=O)OCC)CC1 | 41.5%
CCOC(=O)C1/C(=N\O)CC(C)(O)C(C(=O)OCC)C1c1ccc(N(C)C)cc1 (stereo not given) | 7.47%
CNC(=O)c1cc2c(ccc3ccccc32)oc1=N | 9.88%
COc1cccc(-c2nc(N3CCCCC3C)c3ccccc3n2)c1O (stereo not given) | 61.7% (active)
